# Assay results: PubChem BioAssay AID602350 (Broad Institute, 2012)
# Results with a measured potency or affinity are listed apart. Active and inactive are the calls of the source.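 How the source made its calls: active means absorbance falls by 30% or more versus neutral controls, with a potency fitted within twice the top valid dose; inconclusive means no clear call, values can overlap the other calls; inactive means change opposite to expected direction, plus the rest.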
# Target: Protein disulfide-isomerase (Homo sapiens) (UniProt P07237)
# Test: PDI inhibitors, insulin aggregation turbidity, dose response, biochemical, absorbance, cherry-picked samples (AID 602350)
# Details: recombinant PDI insulin aggregation, absorbance 650 nm, 90 min; series mostly up to 19.5 µM
# Sequence of Protein disulfide-isomerase (Homo sapiens) (P07237 whole entry, looked up): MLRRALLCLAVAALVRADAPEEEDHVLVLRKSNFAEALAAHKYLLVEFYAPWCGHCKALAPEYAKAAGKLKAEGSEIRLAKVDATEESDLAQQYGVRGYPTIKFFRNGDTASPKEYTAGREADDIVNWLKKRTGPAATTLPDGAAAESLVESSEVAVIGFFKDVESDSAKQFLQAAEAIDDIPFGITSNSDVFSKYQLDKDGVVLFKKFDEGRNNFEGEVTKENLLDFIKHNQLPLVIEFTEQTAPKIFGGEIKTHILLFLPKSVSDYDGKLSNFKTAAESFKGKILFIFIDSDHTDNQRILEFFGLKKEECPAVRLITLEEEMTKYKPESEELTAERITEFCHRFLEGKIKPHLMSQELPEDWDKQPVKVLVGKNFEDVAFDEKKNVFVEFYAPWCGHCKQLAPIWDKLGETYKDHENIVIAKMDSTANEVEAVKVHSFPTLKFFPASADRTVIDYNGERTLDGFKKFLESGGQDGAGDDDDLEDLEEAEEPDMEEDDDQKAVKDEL
row,Compound,outcome
1,CCOC(=O)c1c(-c2ccccc2)oc2cc(Br)c(O)cc12,inactive
2,Cc1ccc(C)c(N2CCN(S(=O)(=O)c3ccc4c(c3)OCCO4)CC2)c1,inactive
3,C=CCn1c(SCC(=O)Nc2ccc(N(C)C)cc2)nnc1-c1cccc(C)c1,inactive
4,Cc1ccc(NC(=O)CSC(C)C(=O)OCc2cc(=O)oc3cc(O)ccc23)cc1 (stereo not given),inactive
5,Cc1noc(C)c1C(=O)OCC(=O)NCCc1ccc(Cl)cc1,inactive
6,CCOC(=O)c1ccc2c(c1)nc(SCC(=O)N1CCCCC1)n2CC,inactive
7,CC(=O)c1ccc(N2CCN(C(=O)c3ccc4[nH]c(C)c(C)c4c3)CC2)cc1,inactive
8,CCCc1cc(=O)[nH]c(SCCOc2ccc(OCC)cc2)n1,inactive
9,Cc1cccc(C(=O)OCC(=O)N2CCCCCC2)c1O,inactive
10,O=C1/C(=C\c2ccc(O)cc2)CCC1CNc1ccc(Cl)cc1 (stereo not given),inactive
11,CN(C)CCCN(C(=O)c1ccc(S(=O)(=O)N2CCc3ccccc32)cc1)c1nc2c(Cl)cccc2s1,inactive
12,COc1cc2c(cc1OC)C1C(C(=O)Nc3ccccc3N3CCN(C)CC3)c3ccccc3C(=O)N1CC2 (stereo not given),inactive
13,O=C1N[C@@H](Cc2c[nH]c3ccccc23)COC(=O)[C@H](Cc2ccc(F)cc2)C/C=C\C[C@H]1CC(=O)N(CCO)Cc1ccccc1,inactive
14,CC[C@]12c3[nH]c4cc(-c5ccco5)ccc4c3CCN1C(=O)[C@@H](CC(=O)NCc1ccco1)C[C@@H]2C(=O)N1CCN(C(=O)c2ccco2)CC1,inactive
15,CN(C)c1ccc(C2(O)C(=O)c3ccccc3C2=O)cc1,inactive
